Source: PubChem BioAssay (National Center for Advancing Translational Sciences (NCATS))
Most compounds without a hit are left out; they make up all but 19% or so of the library.
HT1080-NT tox: kills 2HG-producing HT-1080-NT fibrosarcoma cells; AID 686970; hit rate 1.6% among 360,000; HT-1080-NT fibrosarcoma viability, CellTiter-Glo ATP luminescence, 48 h; Potency, µM (series often up to 46.1 µM), inactives show at the highest dose activity, negative = less viability, most hits filed as cytotoxic;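 note: NT is the 2HG producing partner of a matched IDH1 knockdown line; potency is the fitted concentration of half-maximal effect; 0% = DMSO-treated cells and -100% = media-only wells without cells; nearly all actives have a fitted effect of over 55% in size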
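Luminescent CellTiter-Glo readout after 48 hours of compound exposure at 37 degrees C defined viability of HT-1080-NT cells. Activity was normalized to DMSO wells and cell-free media wells; concentration-response curves were fitted and assigned curve classes.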
IL-1B inflam inh: blocks inflammasome-driven IL-1 beta release. activity change, % at 57.5 µM. THP-1 LPS/ATP IL-1B secretion, AlphaLISA, 16 h; stronger effect = lower value. hit rate 4.7% among 360,000; in the data active = activity change below about -50%; inconclusive = mostly about -30% to -49%
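THP-1 cells pretreated 1 hr with compounds (up to 57.5 uM final), then stimulated with LPS (250 ng/mL final) plus ATP (1.25 mM final); secreted IL-1B measured by AlphaLISA after 16 hr, decreased signal indicating inhibition.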
HT1080 IDH1KD tx: HT-1080 IDH1 knockdown cell toxicity (counter line) | HT-1080 IDH1 knockdown viability, ATP luminescence, 48 h | Potency, µM (doses to about 46.1 µM), for inactives: at the highest dose activity, negative = toxicity, usual class: cytotoxic | hit rate 2% among 360,000;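 note: potency is the fitted concentration of half-maximal effect; 0% = DMSO wells and -100% = cell-free medium wells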
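HT-1080-IDH1KD cells (IDH1 knocked down), 750/well in RPMI with 5% FBS, treated with compound 48 h at 37 degrees C. Viability by CellTiter-Glo luminescence, normalised to DMSO and no-cell wells; concentration-response curves classed.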
TDP1 cell noCPT: qHTS for Inhibitors of human tyrosyl-DNA phosphodiesterase 1 (TDP1): qHTS in cells in absence of CPT. DT40 Tdp1-/- hTDP1 cells, no CPT, ATP luminescence, 48 h. Potency, µM (doses to about 46.2 µM), inactives show at the top dose activity change, negative = growth inhibition, most hits filed as inhibitors. hit rate 15% among 420,000; note: potency is the fitted concentration of half-maximal effect; nearly all actives have a fitted effect of over 55% in size
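A cellular qHTS used chicken DT40 cells lacking endogenous Tdp1 but carrying stably transfected human TDP1. Compounds were applied without camptothecin, and cell growth kinetics were judged by ATP-dependent luminescence after ≥48 hr.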
DT40 TDP1 CPT: DT40-hTDP1 cell growth loss with CPT. chicken DT40 Tdp1-/-;hTDP1 cells + 20 nM CPT, ATP luminescence, 48 h. Potency, µM (titrated, usually from 46.2 µM), for the others: at the top dose activity change, negative = growth inhibition, actives largely listed as inhibitors. hit rate 12% among 420,000; note: potency is the fitted concentration of half-maximal effect; nearly all actives have a fitted effect of over 55% in size
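Chicken DT40 Tdp1-/- cells stably complemented with human TDP1 were seeded at 400 cells/well in medium containing 20 nM camptothecin, exposed to pin-transferred compounds, and grown at 37 °C for at least 48 hr. Viability was read as ATP luminescence.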
* hit, by the source's call; ? = inconclusive; . = no result shown; [ ] = another dose, or the depositor's remark. Unless noted, calls come from the whole dose curve; as a rule, active = well fitted curve in the direction sought with a large enough effect; inconclusive = small, poorly fitted or top-dose-only effect, or another doubt; inactive = no such curve, though single readings can be large; an effect the other way counts as inactive or inconclusive. Unless noted, % is set by controls: 0 for no effect and ±100 for the full control effect.

SMILES | HT1080-NT tox | IL-1B inflam inh | HT1080 IDH1KD tx | TDP1 cell noCPT | DT40 TDP1 CPT
CCO[C@@H]1OC(C(=O)O)=C[C@H](C)[C@H]1CCCO | 10% | 0 | 6% | 3% | -13%
CCOC(=O)C1CCN(Cc2cc(C(C)(C)C)c(O)c(C(C)(C)C)c2)CC1 | 7% | ? | 1% | 18µM* | ?
O=Nc1c(O)n(Cc2cccc(C(F)(F)F)c2)c2ccccc12 | ? | -246* | ? | -19% | 10%
Cc1ccc(C(=O)Nc2nc(-c3nnn(-c4cccc(Cl)c4C)c3C)ns2)cc1C | . | . | . | 18µM* | 26µM*
CCN(CC)S(=O)(=O)c1ccc2oc(C(=O)NC3CCCc4ccccc43)c(C)c2c1 (stereo not drawn) | -21% | -1 | -3% | 10µM* | 15µM*
CCCC(=O)N1CCCC(c2nc(-c3cccc(OC)c3)no2)C1 (stereo not drawn) | -5% | -7 | 0% | ? | ?
COC(=O)c1cc2n(n1)CCN(Cc1ccc(C)cc1)C2=O | 16% | 3 | 13% | -21% | 6%
COc1cccc(N2CCN(C(=O)c3ccc4c(=O)n(CCc5ccccc5)c(=O)[nH]c4c3)CC2)c1 | . | . | . | 7.3µM* | 15µM*
Cc1ccc(C(=O)C(C)OC(=O)CN2C(=O)NC3(CCCC3)C2=O)cc1C (stereo not drawn) | 0% | 6 | -1% | -6% | -1%
COc1ccc(/C=C2\SC(=O)N(CCC(=O)N3CCN(C)CC3)C2=O)cc1 | 30% | 0 | 8% | ? | -26%
CCC(=O)Nc1ccc(Nc2nc(C)c([N+](=O)[O-])c(Nc3ccc(NC(=O)CC)cc3)n2)cc1 | 6% | 6 | -3% | 6.5µM* | 8.2µM*
COCCN1Cc2cccc(C(=O)Nc3ccc(C)cc3)c2C1=O | 6% | -68* | -5% | ? | -28%
O=C(COc1ccc(Cl)cc1Br)N1CCN(S(=O)(=O)c2ccccc2)CC1 | -3% | ? | -7% | ? | ?
Cc1ccc(C(=O)[C@@H]2[C@H]3C4COC(O4)C(=O)[C@@H]3[C@H]3C=Cc4ccccc4N32)cc1 (stereo partly drawn) | . | . | . | -18% | -3%
Cc1ccc(NC(=O)/C(C#N)=C\c2ccc(-c3ccc(Cl)cc3)o2)c(C)c1 | . | . | . | -97% | 12µM*
CCOC(=O)C1=C(c2ccccc2)NC(SCC(=O)NC2CCCCC2)=C(C#N)C1c1ccco1 (stereo not drawn) | -1% | -55* | -1% | 2% | 6%
Cc1cccn2c(=O)c3cc(S(=O)(=O)c4ccc(F)cc4)c(=N)n(Cc4ccco4)c3nc12 | ? | -80* | 23µM* | ? | ?
COc1cccc(NC(=O)c2c([N+](=O)[O-])cnn2C)c1 | 5% | -3 | 17% | -2% | -19%
Cc1ccc(N2CC(=O)Nc3c(oc4nc(-c5ccccc5)cc(C)c34)C2=O)cc1 | -4% | 2 | -2% | -24% | -5%
COc1ccccc1C(=O)NCc1nnc(SCC(=O)Nc2nccs2)n1C | -13% | 27 | 3% | 0% | 5%
COc1ccccc1NC(=O)Cn1c(=O)n(CCc2ccccc2)c(=O)c2sc3ccccc3c21 | . | . | . | ? | -28%
COc1cccc(Cn2c(=O)n(-c3ccc(Br)cc3F)c(=O)c3sc4ccccc4c32)c1 | . | . | . | ? | 9.2µM*
CCOC(=O)c1c(-c2ccccc2)oc2ccc(O)cc12 | 0% | 9 | -1% | ? | ?
CCCC1(CCC)NC(=O)N(CC(=O)Nc2ccc(Cl)c(S(=O)(=O)N3CCOCC3)c2)C1=O | 6% | -63* | 8% | ? | ?
CN(CC(=O)Nc1cccc(F)c1)C(=O)c1cccc(S(=O)(=O)N2CCN(c3ccccc3)CC2)c1 | -6% | ? | -6% | ? | ?
SMILES | HT1080-NT tox | IL-1B inflam inh | HT1080 IDH1KD tx | TDP1 cell noCPT | DT40 TDP1 CPT
COc1ccc(C(CC(=O)Nc2ccc(C)c(C)c2)N2Cc3ccccc3C2=O)cc1OC (stereo not drawn) | . | . | . | 21µM* | 15µM*
CN1CCN(CCCN(Cc2cccs2)C(=S)Nc2ccc(Cl)cc2)CC1 | -20% | -65* | -18% | ? | ?
CCCCCC(O)(c1ccc(OC)cc1)C(CN1CCOCC1)c1ccccc1 (stereo not drawn) | ? | -30 | ? | 10µM* | 16µM*
N#C/C(=C\c1ccc(-c2ccc(C(=O)O)cc2)o1)C(=O)Nc1ccc(F)cc1 | -2% | -9 | 4% | 12µM* | ?
CCCCN1C=C(C(C)=O)C(=O)CC1 | 5% | 29 | 10% | -1% | 9%
Cc1ccc(-c2ccnc3nc(-n4cccc4)nn23)o1 | 4% | 28 | ? | 21µM* | 15µM*
COc1ccccc1N1CCN(CC(=O)c2c(C)[nH]c3cc(C)ccc23)CC1 | -6% | -9 | -10% | 18µM* | ?
O=c1[nH]cnc2scc(-c3ccc(-c4ccccc4)cc3)c12 | -1% | -68* | 6% | ? | -23%
CCc1ccc(-c2nc3cc(NC(=O)c4cc5ccccc5cc4OC)ccc3o2)cc1 | . | . | . | 13µM* | ?
Cc1ccc(-n2ncc(C(=O)N3CCN(c4cc(Cl)ccc4C)CC3)c2C2CCN(C(=O)OC(C)(C)C)CC2)cc1 | . | . | . | -24% | ?
O=C(Nc1cc(Cl)cc(Cl)c1)c1cc(S(=O)(=O)N2CCC3(CC2)OCCO3)ccc1F | . | . | . | ? | 21µM*
O=C(Nc1ccccc1)Nc1ccc2c(c1)CCC2 | 30% | ? | 11% | -12% | -12%
COc1ccc(Cl)cc1NC(=O)C1CC(=O)N(C2CCCCC2)C1 (stereo not drawn) | -3% | 1 | 15% | -14% | -25%
COc1ccc2c(c1)c(C(=O)N/N=C/c1cccc(O)c1)c(C)n2C | 19% | -9 | 13% | 10µM* | 18µM*
COc1cc(-c2noc(C)c2/C=C/c2ccc(C(=O)O)cc2)cc(OC)c1OC | ? | 6 | 18µM* | ? | ?
COc1ccc(OC)c(CN2CCCC(n3cc(C(=O)N4CCCCC4)nn3)C2)c1 (stereo not drawn) | . | . | . | -18% | 0%
CCOC(=O)c1oc2ccccc2c1NC(=O)c1ccc2c(c1)OCO2 | 2%[9.24 µM] | 4 | 8% | -23% | -19%
